From PubChem BioAssay
Calb FLC = C. albicans growth modulation with fluconazole; C. albicans CaCi-2 (fluconazole-resistant clinical isolate) + fluconazole, Alamar Blue growth, 48 h; growth inhibition, % (concentration not given with the values); actives 0.57% (n = 300,000); AID 1979;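 active = growth inhibition above about 58% in most replicates, limit read from the data, passing the limit was not always enough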;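 also: all wells also contain fluconazole at 8 µg/ml as a sub-toxic cotreatment; 0% = median of DMSO wells and 100% = median of geldanamycin control wells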
PHOSPHO1 block = blocks human PHOSPHO1 phosphatase activity; Q8TCT1; recombinant PHOSPHO1, absorbance phosphatase assay; inhibition, % at 13.3 µM; actives 1.1% (n = 290,000); AID 1565; in the data active = inhibition above about 60%
KCC2 mod = KCC2 (human) Cl- transport modulation; KCC2 cells, thallium flux FluoZin-2 fluorescence; B-score of Tl+ flux slope (higher = more flux/activation; lower = inhibition) at 10 µM; actives 2.2% (n = 190,000);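 active = thallium flux slope and its plate-corrected score both differing from the plate sample mean at a set confidence after two filtering rounds, in either direction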;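 also: slope of fluorescence scaled to starting intensity during 10 to 20 s after thallium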
Target sequence (Q9H2X9 whole entry, looked up): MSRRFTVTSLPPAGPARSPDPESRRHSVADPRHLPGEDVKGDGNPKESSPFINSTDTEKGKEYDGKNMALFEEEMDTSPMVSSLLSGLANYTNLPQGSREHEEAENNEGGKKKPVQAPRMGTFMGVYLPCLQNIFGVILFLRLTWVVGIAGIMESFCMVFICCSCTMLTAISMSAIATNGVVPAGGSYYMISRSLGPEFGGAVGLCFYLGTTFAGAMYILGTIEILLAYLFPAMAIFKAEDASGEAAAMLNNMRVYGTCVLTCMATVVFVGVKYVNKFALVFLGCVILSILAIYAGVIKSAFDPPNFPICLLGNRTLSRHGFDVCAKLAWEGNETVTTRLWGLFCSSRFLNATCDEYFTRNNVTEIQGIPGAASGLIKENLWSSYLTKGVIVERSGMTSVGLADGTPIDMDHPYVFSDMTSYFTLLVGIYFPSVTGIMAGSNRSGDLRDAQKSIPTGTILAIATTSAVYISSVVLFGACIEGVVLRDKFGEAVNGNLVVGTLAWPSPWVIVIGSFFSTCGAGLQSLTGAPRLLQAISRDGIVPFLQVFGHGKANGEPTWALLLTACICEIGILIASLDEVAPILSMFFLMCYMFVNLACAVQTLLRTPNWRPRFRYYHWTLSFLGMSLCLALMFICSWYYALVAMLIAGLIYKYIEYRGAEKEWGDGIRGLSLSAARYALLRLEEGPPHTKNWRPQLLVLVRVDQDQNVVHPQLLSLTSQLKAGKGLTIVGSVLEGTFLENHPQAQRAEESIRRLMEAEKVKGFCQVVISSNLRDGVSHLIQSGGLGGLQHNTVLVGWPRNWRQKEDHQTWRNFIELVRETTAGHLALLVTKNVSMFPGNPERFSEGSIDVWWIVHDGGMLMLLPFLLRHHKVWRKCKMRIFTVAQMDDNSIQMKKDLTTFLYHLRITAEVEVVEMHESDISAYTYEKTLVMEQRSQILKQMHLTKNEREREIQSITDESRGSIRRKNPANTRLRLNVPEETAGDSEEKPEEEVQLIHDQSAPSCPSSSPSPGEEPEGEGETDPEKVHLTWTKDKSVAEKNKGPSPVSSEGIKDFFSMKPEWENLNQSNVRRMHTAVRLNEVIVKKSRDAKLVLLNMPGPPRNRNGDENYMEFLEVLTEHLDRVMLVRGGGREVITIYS
H9c2 protect = protects H9c2 cardiomyocytes from peroxide injury | H2O2 injury protection, ATPLite, 2 h | protection from H2O2 cell death, % at 20 µM | actives 0.63% (n = 360,000);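 active = compounds giving at least 50% protection of heart cells from peroxide-induced death in the single-dose screen, raw or plate-pattern-corrected value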;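 also: 0% = DMSO wells with peroxide and 100% = DMSO wells without peroxide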
Efflux pump mplx = antifungal efflux pump inhibition, Nile Red retention; S. cerevisiae Candida pump triplex; inhibition, % at 10 µM; actives 0.44% (n = 330,000);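 active = plate passing quality check with inhibition over a set limit, or well fluorescence over plate mean plus 4 SD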;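 also: Nile Red retained in pooled yeast measured as flow cytometry median fluorescence; 0% = buffer negative control and 100% = Enniatin B positive control; higher means more Nile Red kept so more efflux inhibition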
* hit, by the source's call; . = no result given. Only some compounds are listed: those with a hit (about 3.3% of all), similar ones and a draw of the others.

SMILES	Calb FLC	PHOSPHO1 block	KCC2 mod	H9c2 protect	Efflux pump mplx
O=C(c1ccc(Cl)cc1)c1oc2ccccc2c1CS(=O)c1ccccc1 (centres undefined)	8	98*	-1.2	10	0
CCOC(=O)C1CCN(S(=O)(=O)c2cccc(-c3cn4ccccc4n3)c2)CC1	-4	84*	-1.6	-27	0
CCOc1ccccc1N1CN(C2CCCCC2)CNC1=S	8	-46	0.95	-1	0
COCCCNC(=S)N1CCC(NC(=O)Nc2ccc(C)cc2)CC1	-9	15	-2.3	3	0
O=S1(=O)CC=C(CSc2nc3ccccc3[nH]2)C1	-2	16	0.58	11	0
O=C(NCCC1=CCCCC1)C1CCN(S(=O)(=O)c2cccc(C(F)(F)F)c2)CC1	.	.	.	-4	0
O=c1[nH]n2c(C(F)(F)F)cc(C3CC3)nc2c1N=Nc1ccccc1	88*	-17	.	22	0
CC(=O)c1cc(C(=O)N2CCc3c([nH]c4ccccc34)C2C2CCCCC2)[nH]n1 (centres undefined)	91*	41	0.0092	-12	0
CCCCN(CC)C(=O)CSc1nc2c(sc(=S)n2-c2ccc(OCC)cc2)c(=O)[nH]1	26	-8	-1.2	-7	.
Cc1ccccc1-c1n[nH]c(=S)o1	1	96*	.	3	0
CCOC(=O)c1c2ccc(OCC(=O)N/N=C/c3ccc(C)cc3)cc2n2ccccc12	31	24	.	54*	0
c1csc(-c2nn3c(-c4ccncc4)nnc3s2)c1	.	-36	.	.	.
CC(=O)Nc1cc(-c2cccc(NS(C)(=O)=O)c2)cn2c(-c3cccc(C(C)=O)c3)cnc12	.	.	.	78*	.
Cc1ccc(/C=N/n2c(COc3ccccc3)n[nH]c2=S)s1	42	13	16*	-4	0
O=C(Nc1ncc(Cc2cccc([N+](=O)[O-])c2)s1)c1ccco1	-4	60*	0.68	1	0
Cc1ccc2c(c1)C(N1CCCC1=O)CC(c1ccco1)N2 (centres undefined)	-1	76*	-1.3	-45	0
O=C(/C=C/c1ccccc1)c1cc(Br)ccc(=O)c1O	-4	38	16*	44	0
Fc1ccccc1-c1nc2c(s1)CCc1onc(-c3ccc(Br)cc3)c1-2	3	.	.	-5	0
Cc1ccc(-c2cn3cccnc3n2)cc1NC(=O)c1ccc(Br)o1	-14	13	0.0069	12	0
O=C(Cn1[nH]c(=O)c2ccccc2c1=O)NNC(=O)c1ccccc1	-4	39	-0.062	62*	0
CCOc1ccccc1NC(=O)c1cc(-c2cc(OC)c(OC)c(OC)c2)nc2ccccc12	-5	4	.	44	0
COc1ccc(OC)c(-c2c3c([nH]c(=S)c2C#N)CCCC3)c1	10	-27	2.9	-15	0
CCCCn1c(N)c(NCCC(C)C)c(=O)[nH]c1=O	.	-13	-0.58	-7	0
COc1ccc(S(=O)(=O)N2CCOCC2)cc1NC(=O)c1c(-c2ccccc2)noc1C	.	.	.	5	.
NC(=O)c1cc2ccccc2o/c1=N\NC(=O)c1ccc(F)cc1	-7	.	.	64*	0
O=C(OC1CCCCC1)c1ccc2c(c1)C1C=CCC1C(C(=O)O)N2 (centres undefined)	.	83*	0.5	.	.
CC(C)(C)CN1C(N)=NC[C@H]1Cc1ccc(O)cc1	-5	44	0.3	4	1
N#CCCSc1ccccc1NC(=O)c1cc(=O)c2ccccc2o1	-16	17	.	52*	0
